Experimental findings from ChEMBL document CHEMBL3988442, “University of Dundee, Small-Polar-MMV Screening Library” (2021) are described below.

The structures appear in SMILES notation. For some of these results: Results with a measured potency or affinity are listed apart.

Set-up in all cases: scale not given: direction of the effect not stated beside the values
Test [1] concerns the target Protein translocase subunit SecA (Escherichia coli (strain K12)) (UniProt P10408). As to the kind of experiment: Assay to Identify E. coli SecA ATPase Inhibitors. Particulars: 30 µM. The test is classed as functional.
Test [2] concerns the target T1, Ubiquitin-activating enzyme e1, putative (Leishmania donovani (strain BPK282A1)) (UniProt E9BSI1).
T1 sequence (whole entry): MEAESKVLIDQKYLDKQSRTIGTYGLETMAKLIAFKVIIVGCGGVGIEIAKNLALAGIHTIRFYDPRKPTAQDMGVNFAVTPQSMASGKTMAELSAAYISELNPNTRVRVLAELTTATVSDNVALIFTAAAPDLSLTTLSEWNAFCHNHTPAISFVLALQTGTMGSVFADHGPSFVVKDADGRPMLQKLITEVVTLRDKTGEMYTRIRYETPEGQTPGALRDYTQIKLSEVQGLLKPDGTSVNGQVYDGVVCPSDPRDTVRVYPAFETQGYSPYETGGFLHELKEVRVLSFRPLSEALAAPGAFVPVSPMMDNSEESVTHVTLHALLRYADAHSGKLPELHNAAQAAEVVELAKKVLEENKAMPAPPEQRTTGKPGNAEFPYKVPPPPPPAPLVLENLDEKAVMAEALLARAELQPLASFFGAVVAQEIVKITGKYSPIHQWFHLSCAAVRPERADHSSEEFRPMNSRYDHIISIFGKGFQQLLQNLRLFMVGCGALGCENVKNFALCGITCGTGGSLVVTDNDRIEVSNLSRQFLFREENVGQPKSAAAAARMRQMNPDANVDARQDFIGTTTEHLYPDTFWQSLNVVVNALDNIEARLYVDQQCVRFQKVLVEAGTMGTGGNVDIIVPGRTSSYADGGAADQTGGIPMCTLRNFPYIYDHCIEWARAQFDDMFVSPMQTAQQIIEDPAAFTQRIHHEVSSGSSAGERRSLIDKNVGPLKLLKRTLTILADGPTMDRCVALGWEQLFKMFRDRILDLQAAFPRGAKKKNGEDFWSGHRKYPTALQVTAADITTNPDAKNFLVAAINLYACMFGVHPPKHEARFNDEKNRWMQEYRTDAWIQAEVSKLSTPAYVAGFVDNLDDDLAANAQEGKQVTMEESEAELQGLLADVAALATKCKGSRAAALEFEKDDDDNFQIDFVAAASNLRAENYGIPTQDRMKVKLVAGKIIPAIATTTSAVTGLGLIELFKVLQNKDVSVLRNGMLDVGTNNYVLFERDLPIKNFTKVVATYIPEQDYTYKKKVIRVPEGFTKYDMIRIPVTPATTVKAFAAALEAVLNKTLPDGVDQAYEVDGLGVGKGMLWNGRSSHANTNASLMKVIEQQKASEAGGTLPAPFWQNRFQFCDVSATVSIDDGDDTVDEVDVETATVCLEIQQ
As to the kind of experiment: Leishmania donovani Ubiquitin Activating Enzyme (LdE1). It counts as functional. Particulars: 30 µM.

Test [3] deals with AMP-activated protein kinase, AMPK (Homo sapiens) (UniProt P54646+O43741+P54619+Q9UGJ0+Q9Y478+Q13131+Q9UGI9). As to the kind of experiment: AMP-dependent Kinase enzyme assay. An in vitro enzyme assay that detects ADP turnover that is directly proportional to AMPK activity. This uses naive AMPK that is activated during the assay with MK-8722. As to conditions: 30 µM. It counts as functional.

For test [4], the target named is Sialic acid-binding Ig-like lectin 9 (Homo sapiens) (UniProt Q9Y336). As to the kind of experiment: Hs-Siglec9 ALPHAscreen SOP 20170721. As to conditions: 10 µM.
Test [5] deals with Trypanosoma cruzi. As to the kind of experiment: Trypanosoma cruzi phosphomannomutase and mannose-1-phosphate guanylyltransferase assay. It counts as functional. Particulars: 10 µM.
Test [6] has as its target T2, Arginase-2, mitochondrial (Homo sapiens) (UniProt P78540).
T2 sequence (whole entry): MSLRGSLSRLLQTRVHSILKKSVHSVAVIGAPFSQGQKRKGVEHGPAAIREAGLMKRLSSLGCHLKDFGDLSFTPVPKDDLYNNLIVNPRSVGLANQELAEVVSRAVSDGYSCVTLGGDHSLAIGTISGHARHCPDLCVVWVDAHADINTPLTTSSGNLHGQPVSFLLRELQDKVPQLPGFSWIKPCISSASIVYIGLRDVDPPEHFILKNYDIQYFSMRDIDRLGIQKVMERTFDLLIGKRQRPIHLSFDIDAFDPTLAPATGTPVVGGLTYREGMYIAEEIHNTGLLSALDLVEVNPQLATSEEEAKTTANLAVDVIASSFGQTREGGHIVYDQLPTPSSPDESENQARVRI
The experiment in a line: in vitro enzyme assay to detect the production of urea directly proportional to the activity of Arginase II. Also: in the data most compounds retested in dose-response had high values. As to conditions: 33.3 µM. It counts as functional.

For test [7], the target named is T3, Proteasome subunit beta (Trypanosoma cruzi) (UniProt O96673).
T3 sequence (whole entry): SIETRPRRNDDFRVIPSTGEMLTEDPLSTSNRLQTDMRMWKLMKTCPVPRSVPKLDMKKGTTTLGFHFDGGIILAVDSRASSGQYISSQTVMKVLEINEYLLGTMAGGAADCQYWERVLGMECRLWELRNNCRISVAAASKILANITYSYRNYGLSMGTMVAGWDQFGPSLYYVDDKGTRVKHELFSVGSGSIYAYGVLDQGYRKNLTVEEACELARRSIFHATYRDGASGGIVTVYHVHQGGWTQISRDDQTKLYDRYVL
The experiment in a line: Trypanosoma cruzi proteasome chymotrypsin-like activity (TcProtChymo) assay. Also: in the data most compounds retested in dose-response had high values. It counts as functional. Particulars: 9.37 µM.

For test [8], the species on record is Homo sapiens. The experiment in a line: To identify inhibition of the IFN signalling (Jak-Stat) pathway via expression of an eGFP reporter gene under the control of an IFN-stimulated response element (ISRE) containing MxA promoter. It counts as functional. Particulars: 30 µM.
The target of test [9] is T4, Tyrosyl-tRNA synthetase, putative (Trypanosoma cruzi (strain CL Brener)) (UniProt Q4DSP6).
T4 sequence (whole entry): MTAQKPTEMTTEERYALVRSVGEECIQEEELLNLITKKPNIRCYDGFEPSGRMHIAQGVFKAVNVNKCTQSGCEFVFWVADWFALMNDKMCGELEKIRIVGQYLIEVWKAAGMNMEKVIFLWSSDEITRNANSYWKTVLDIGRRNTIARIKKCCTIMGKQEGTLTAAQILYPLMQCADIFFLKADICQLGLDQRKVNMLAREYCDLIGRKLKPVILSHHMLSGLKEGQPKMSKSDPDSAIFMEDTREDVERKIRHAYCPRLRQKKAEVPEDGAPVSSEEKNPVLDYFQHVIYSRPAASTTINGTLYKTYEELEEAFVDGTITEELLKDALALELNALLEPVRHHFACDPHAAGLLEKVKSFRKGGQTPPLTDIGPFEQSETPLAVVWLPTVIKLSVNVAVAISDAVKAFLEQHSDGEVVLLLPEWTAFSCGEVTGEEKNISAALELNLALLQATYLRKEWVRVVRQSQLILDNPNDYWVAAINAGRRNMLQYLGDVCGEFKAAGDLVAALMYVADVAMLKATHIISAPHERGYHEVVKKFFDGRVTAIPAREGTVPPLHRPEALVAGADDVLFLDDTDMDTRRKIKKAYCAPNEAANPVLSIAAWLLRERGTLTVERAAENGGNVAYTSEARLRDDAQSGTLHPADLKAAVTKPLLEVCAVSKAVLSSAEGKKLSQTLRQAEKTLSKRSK
As to the kind of experiment: Trypanosoma cruzi tyrosyl tRNA synthetase (TcYRS) _High Tyrosine SOP. Also: in the data most compounds retested in dose-response had high values. It counts as functional. Particulars: 30 µM.

For test [10], the target named is T4, Tyrosyl-tRNA synthetase, putative (Trypanosoma cruzi (strain CL Brener)). The experiment in a line: Trypanosoma cruzi tyrosyl tRNA synthetase (TcYRS) SOP. It counts as functional. Particulars: 30 µM.
The target in test [11] is Chromo domain-containing protein 1 (Saccharomyces cerevisiae (strain ATCC 204508 / S288c) (Baker's yeast)) (UniProt P32657). The experiment in a line: ScCHD-1 Enzyme Inhibition Assay. Also: in the data most compounds retested in dose-response had high values. Particulars: 30 µM. The test is classed as functional.
Chain of Chromo domain-containing protein 1 (Saccharomyces cerevisiae (strain ATCC 204508 / S288c) (Baker's yeast)) (P32657 whole entry, the tested form may be a part): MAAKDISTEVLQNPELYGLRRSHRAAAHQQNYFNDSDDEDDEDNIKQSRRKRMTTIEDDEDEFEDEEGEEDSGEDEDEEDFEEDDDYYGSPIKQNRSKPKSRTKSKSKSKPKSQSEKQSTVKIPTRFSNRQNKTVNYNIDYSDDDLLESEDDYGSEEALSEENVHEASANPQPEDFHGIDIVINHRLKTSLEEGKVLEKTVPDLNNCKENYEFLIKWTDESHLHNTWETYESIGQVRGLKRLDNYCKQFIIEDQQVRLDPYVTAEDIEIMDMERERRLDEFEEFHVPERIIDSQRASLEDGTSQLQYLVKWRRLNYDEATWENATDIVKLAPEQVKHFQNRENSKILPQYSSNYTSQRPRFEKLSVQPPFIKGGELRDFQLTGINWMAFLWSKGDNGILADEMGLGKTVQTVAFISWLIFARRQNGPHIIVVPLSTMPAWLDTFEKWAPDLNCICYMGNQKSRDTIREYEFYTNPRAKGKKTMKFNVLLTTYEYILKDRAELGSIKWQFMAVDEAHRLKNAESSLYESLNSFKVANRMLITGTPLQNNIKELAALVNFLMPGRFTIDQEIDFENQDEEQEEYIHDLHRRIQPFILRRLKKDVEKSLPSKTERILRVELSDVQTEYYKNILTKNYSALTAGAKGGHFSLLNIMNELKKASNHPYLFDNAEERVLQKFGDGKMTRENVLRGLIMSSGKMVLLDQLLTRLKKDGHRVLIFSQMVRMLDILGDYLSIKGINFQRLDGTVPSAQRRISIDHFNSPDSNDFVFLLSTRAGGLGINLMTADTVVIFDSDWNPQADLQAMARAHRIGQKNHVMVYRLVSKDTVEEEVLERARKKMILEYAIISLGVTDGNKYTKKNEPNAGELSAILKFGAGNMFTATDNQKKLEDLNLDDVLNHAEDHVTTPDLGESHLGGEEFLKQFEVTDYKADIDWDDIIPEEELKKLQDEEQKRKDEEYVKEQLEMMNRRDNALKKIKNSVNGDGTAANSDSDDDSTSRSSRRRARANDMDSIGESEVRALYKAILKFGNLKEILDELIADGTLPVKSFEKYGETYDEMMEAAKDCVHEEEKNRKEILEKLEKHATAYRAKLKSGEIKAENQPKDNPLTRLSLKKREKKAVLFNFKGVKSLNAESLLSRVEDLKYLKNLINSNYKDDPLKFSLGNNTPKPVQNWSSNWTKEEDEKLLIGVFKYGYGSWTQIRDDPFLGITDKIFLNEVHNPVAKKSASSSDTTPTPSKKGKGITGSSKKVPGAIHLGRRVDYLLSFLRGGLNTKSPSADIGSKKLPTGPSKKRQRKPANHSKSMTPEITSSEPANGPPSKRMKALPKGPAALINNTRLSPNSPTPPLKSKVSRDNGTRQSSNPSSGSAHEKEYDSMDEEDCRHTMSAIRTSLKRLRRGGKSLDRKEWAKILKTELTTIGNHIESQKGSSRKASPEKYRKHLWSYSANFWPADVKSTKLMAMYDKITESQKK

Chain of Protein translocase subunit SecA (Escherichia coli (strain K12)) (P10408 whole entry): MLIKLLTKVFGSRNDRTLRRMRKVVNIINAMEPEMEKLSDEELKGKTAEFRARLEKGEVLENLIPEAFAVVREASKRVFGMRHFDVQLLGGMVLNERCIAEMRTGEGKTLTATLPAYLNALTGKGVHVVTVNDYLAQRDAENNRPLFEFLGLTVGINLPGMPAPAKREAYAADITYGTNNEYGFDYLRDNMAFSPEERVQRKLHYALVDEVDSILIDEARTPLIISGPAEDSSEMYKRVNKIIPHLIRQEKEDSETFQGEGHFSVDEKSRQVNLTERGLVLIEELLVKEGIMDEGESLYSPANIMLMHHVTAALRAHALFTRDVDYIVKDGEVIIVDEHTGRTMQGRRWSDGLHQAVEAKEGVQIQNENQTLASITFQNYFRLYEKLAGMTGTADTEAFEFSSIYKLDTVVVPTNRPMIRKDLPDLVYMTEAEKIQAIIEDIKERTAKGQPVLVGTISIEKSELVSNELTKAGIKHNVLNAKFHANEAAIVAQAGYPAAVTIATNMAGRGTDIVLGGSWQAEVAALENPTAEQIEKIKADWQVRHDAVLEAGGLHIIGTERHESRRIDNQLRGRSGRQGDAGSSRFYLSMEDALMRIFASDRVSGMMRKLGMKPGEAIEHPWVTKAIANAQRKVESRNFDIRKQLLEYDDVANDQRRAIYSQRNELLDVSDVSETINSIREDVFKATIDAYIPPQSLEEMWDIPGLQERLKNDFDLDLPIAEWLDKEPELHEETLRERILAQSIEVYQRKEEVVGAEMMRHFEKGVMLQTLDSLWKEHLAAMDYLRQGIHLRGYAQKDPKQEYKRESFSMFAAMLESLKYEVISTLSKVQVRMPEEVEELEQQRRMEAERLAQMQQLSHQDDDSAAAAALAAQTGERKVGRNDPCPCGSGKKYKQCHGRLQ
Chain of Sialic acid-binding Ig-like lectin 9 (Homo sapiens) (Q9Y336 whole entry): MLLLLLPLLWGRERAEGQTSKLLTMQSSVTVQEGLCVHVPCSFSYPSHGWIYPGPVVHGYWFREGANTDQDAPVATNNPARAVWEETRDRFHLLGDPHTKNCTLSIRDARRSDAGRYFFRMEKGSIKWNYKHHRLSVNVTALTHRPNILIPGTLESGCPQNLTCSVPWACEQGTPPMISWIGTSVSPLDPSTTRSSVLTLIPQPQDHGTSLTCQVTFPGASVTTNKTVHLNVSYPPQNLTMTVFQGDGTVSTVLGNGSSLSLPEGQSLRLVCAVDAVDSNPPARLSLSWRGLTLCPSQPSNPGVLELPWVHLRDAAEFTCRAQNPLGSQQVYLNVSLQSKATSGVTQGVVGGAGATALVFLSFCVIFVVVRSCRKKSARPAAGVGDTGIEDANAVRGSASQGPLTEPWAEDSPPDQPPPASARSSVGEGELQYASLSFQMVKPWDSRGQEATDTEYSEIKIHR

`COc1ccc(CN2CC[C@H](NC(C)=O)[C@@H](O)CC2)c(OC)c1`: the Percent Effect was -4.21% in test [1]; 4.05% in test [2]; 9.24% in [3]; 3.43% in test [4]; 2.77% in [5]; -2.55% in [6]. The Percent Effect is 13.6% in test [7]; 13% in [8]; -1.07% in test [9]; 1.3% in [10]; -12.5% in test [11].

Regarding `Cc1ccc(C(CNCC2CC2)N2CCOCC2)s1` (stereo unspecified), the Percent Effect was 4.94% in test [1]; 8.11% in test [2]; -0.221% in test [3]; 3.49% in test [4]; -6.05% in test [5]; 1.67% in test [6]. Also, the Percent Effect in test [7] was 11.9%; in test [8], 26.7%; in [9], 9.9%; in test [10], 8.54%; in test [11] it was -6.06%.

Consider `CCNC(=O)c1ccoc1CN1c2ccccc2CC1C` (stereo unspecified), for which the Percent Effect in [1] was -3.54%; in [2], 2.74%; in [3], 7.91%; in test [4], 9.27%; in test [5], -3.97%; in [6] it was 2.4%. For the same molecule, the Percent Effect in test [7] amounted to 12.4%; in test [8] it was 5.41%; in test [9] it was 4.17%; in test [10] it was 11.1%; in [11], 1.31%.

As to `CC(=O)N1CC(=O)N(c2cnn(C)c2)CC12CCN(Cc1ccsc1)C2` (stereo unspecified), the Percent Effect in test [1] is -5.9%; in test [2] it was 2.7%; in test [3], -4.89%; in test [4] it was 3.54%; in test [5], -6.05%; in test [6], -1.25%. The Percent Effect in test [7] was 18.3%; in [8] it was 13.5%; in [9], 3.96%; in test [10] it was 3.66%; in test [11] it was -3.49%.

Take `Cc1nn(CC(=O)N2CCN(c3ccncc3)CC2)c(C)c1Cl`: the Percent Effect in test [1] was -3.26%; in [2] it was 10.5%; in test [3], 1.94%; in test [4], 4.31%; in test [5], 1.66%; in test [6], -18.9%. Besides, the Percent Effect in test [7] is 12.6%; in test [8], 16.3%; in [9], 5.32%; in test [10], 15.6%; in test [11], -7.63%.

For `COC(=O)c1cccn1C1CCN(C(=O)c2cn[nH]c2C)CC1`, the Percent Effect is -3.48% in test [1]; 10.4% in test [2]; 0.41% in test [3]; 9.63% in test [4]; 4.31% in test [5]; 0.356% in test [6]. In addition, the Percent Effect in test [7] was 8.11%; in [8] it was 21%; in test [9], 6.8%; in [10], 19.5%; in [11], -9.12%.

Turning to `Cc1cc(CN2CCC(CNC(=O)c3nccc4ccccc34)C2)[nH]n1` (stereo unspecified), the Percent Effect in test [1] is 1.25%; in test [2], 10.8%; in [3] it was -15.5%; in [4] it was 7.44%; in test [5], 4.2%; in test [6], 15.6%. In addition, the Percent Effect in test [7] was 12.3%; in test [8], 26.4%; in test [9], 11.8%; in test [10], 25.9%; in test [11], -2.74%.

Turning to `O=C(c1cccnc1-n1cncn1)N1CCN(CC2CC2)CC1`, the Percent Effect is -2.35% in test [1]; 16.2% in [2]; -2.56% in test [3]; 20.3% in [4]; 5.79% in test [5]; 1.91% in test [6]. In addition, the Percent Effect in test [7] is 11.9%; in test [8], 1.6%; in test [9], 3.7%; in test [10] it was 9.76%; in test [11] it was -2.97%.

Turning to `Clc1ccccc1C1(c2ccnc(-c3ncccn3)n2)CCNCC1`, the Percent Effect is -3.79% in test [1]; 7.79% in test [2]; 1.81% in test [3]; 8.56% in test [4]; -3.64% in [5]; -2.76% in test [6]. Also, the Percent Effect in [7] is 7.49%; in test [8], -17.8%; in test [9] it was 6.45%; in [10] it was 18.5%; in [11] it was -0.785%.

`CC(C)c1noc(C(C)N2CCN(Cc3ccccc3C#N)CC2)n1` (stereo unspecified): the Percent Effect in test [1] is -0.614%; in test [2], -2.63%; in test [3], -8.38%; in [4] it was 2.79%; in test [5], 4.58%; in test [6], -2.52%. The Percent Effect is 3.81% in test [7]; 10.1% in [8]; -3.45% in test [9]; 3.7% in test [10]; 2.36% in test [11].

Take `CC(Cn1ccnc1)NC(=O)C1(c2ccc3c(c2)OCCO3)CCCC1` (stereo unspecified): the Percent Effect in [1] is -1.6%; in test [2], 20.2%; in test [3], -9.88%; in test [4] it was -5.21%; in [5], 1.79%; in test [6] it was -2.66%. For the same molecule, the Percent Effect in test [7] was 15.2%; in test [8], 10.3%; in [9], 6.4%; in test [10], 24.1%; in [11], -7.42%.
